Assay outcomes from PubChem BioAssay.
BAZ2B inh: qHTS Assay for Inhibitors of BAZ2B | AlphaScreen BAZ2B-H3K14Ac peptide displacement | Potency, µM (highest dose often 114 µM), for inactives: at the top dose activity change, negative = inhibition, actives largely listed as inhibitors | hit rate 4.4% among 360,000; note: % is set by controls: 0 for no effect and ±100 for the full control effect; nearly all actives have a fitted effect of over 60% in size
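In this displacement format the biotinylated H3(5-23) peptide acetylated at Lys14 serves as ligand at 50 nM, with BAZ2B at 50 nM in PBS pH 7.4 containing 0.01% Tween-20. Donor and acceptor beads are 10 ug/mL final.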
HP1b chromo inh: HTS for Inhibitors of HP1-beta Chromodomain Interactions with Methylated Histone Tails | hit rate 0.56% among 390,000 | AlphaScreen HP1-beta / biotin-H3K9me3 peptide binding | Potency, µM (doses to about 114 µM), without a hit: at the top dose activity change, negative = inhibition, most hits filed as inhibitors | Chromobox protein homolog 1 (Homo sapiens), P83916; note: nearly all actives have a fitted effect of over 70% in size
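HP1-beta protein (50 nM final) preincubated 30 min at room temperature with biotinylated H3(1-18)K9me3 peptide (50 nM) in PBS pH 7.4, 0.01% Tween-20, then compound added for 30 min. AlphaScreen streptavidin donor/nickel chelate acceptor beads (10 ug/mL final), 30 min dark, luminescence read.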
JMJD2A Tudor: qHTS Assay for Inhibitors of JMJD2A-Tudor Domain; hit rate 4.4% among 390,000; AlphaScreen JMJD2A-Tudor / H3K4me3 peptide binding; Potency, µM (top dose mostly 114 µM), without a hit: top-dose activity change, negative = inhibition, hits mostly inhibitors; note: % is set by controls: 0 for no effect and ±100 for the full control effect; nearly all actives have a fitted effect of over 50% in size
G9a inh: qHTS Assay for Inhibitors of Histone Lysine Methyltransferase G9a | hit rate 8.8% among 350,000 | AID 504332, 2011 | Potency, µM (highest dose often 102 µM), inactives show at the top dose activity, negative = inhibition, actives largely listed as inhibitors | G9a H3K9 monomethylation, AlphaScreen, 2 h; note: % is set by controls: 0 for no effect and ±100 for the full control effect; nearly all actives have a fitted effect of over 75% in size
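Step 1: enzyme (final 20 nM) with compound, 15 min RT. Step 2: substrate peptide 500 nM and SAM 20 uM, 2 h RT. Step 3: anti-H3K9me1 antibody and AlphaScreen beads, 10 min, then plate read.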
GLS inh: qHTS for Inhibitors of Glutaminase (GLS) | GLS enzymatic activity, qHTS titration | Potency, µM (doses to about 45.5 µM), inactives show top-dose activity change, negative = inhibition, hits mostly inhibitors | hit rate 0.21% among 410,000 | Glutaminase kidney isoform, mitochondrial (Homo sapiens), O94925; note: % is set by controls: 0 for no effect and ±100 for the full control effect
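Enzyme dispensed in phosphate buffer (45 mM, pH 8.2, 0.02% Tween-20), compounds pinned in, then 1 mM L-glutamine solution and the glutamate oxidase–HRP–Amplex Red mix added; fluorescence read immediately and again after 30 min at room temperature.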
Numbers without * were called inactive; ? = inconclusive; · = no result given; [ ] = remark or other dose. Shown are actives, neighbours in structure and some others; about 10% of the full set was active somewhere. Calls come from the whole dose curve; as a rule, active = well fitted curve in the direction sought with a large enough effect; inconclusive = small, poorly fitted or top-dose-only effect, or another doubt; inactive = no such curve, though single readings can be large; an effect the other way counts as inactive or inconclusive. Potency is the fitted concentration of half-maximal effect.

SMILES	BAZ2B inh	HP1b chromo inh	JMJD2A Tudor	G9a inh	GLS inh
CC(C)CCn1nnnc1CN1CCN(C(=O)c2ccco2)CC1	-3%	9%	?	50µM*	1%
Cc1cc(N2CCN(C)CC2)nc2ccc(NC(=S)NCc3cccs3)cc12	-33%	-7%	-33%	40µM*	7%
CN(C)c1ncnc2ccc(-c3ccccc3C(F)(F)F)cc12	·	·	·	7%[0.501 µM]	·
OCC[C@@H]1C[C@@H](O)[C@H](O)[C@@]2(CCc3ccccc3O2)O1	-6%	36%	-11%	22%	1%
COc1ccc(N2CCN(S(=O)(=O)CCNC(=O)c3ccc(C(F)(F)F)cc3)CC2)cc1	-3%	11%[57 µM]	-6%	10%[59 µM]	-1%
CC(C)(C)c1ccc(CNc2cc(N3CCOCC3)ccc2[N+](=O)[O-])cc1	?	?	?	25µM*	3%
Cn1c(N)c(C(=O)COC(=O)Cc2ccc(Cl)c(Cl)c2)c(=O)n(C)c1=O	·	26%	89µM*	·	1%
CC(=O)c1ccc(NC(=O)CCS(=O)(=O)c2ccc3c(c2)n(C)c(=O)c(=O)n3C)cc1	79µM*	-18%	79µM*	?	-17%
C=C1CC2C3C=C(C)C4=CC(=O)CCC4(C)C3CCC2(C)[C@@]1(OC(C)=O)C(C)=O (stereo partly specified)	·	·	·	18µM*	-16%
CCC(C)NC(=O)CSc1nc2n[nH]c(C)c2c(=N)n1-c1cc(Cl)ccc1C (stereo unspecified)	-1%	-16%	-19%	-8%[59 µM]	0%
NC(=O)N/N=C/c1sc(N2CCCCC2)nc1-c1cccs1	·	?	?	·	18%
CN1c2ccccc2Sc2cc(N)ccc21	28µM*	?	32µM*	1.1µM*	48%
Oc1ccc(N2CCN(C(c3ccccn3)c3nnnn3C3CCCC3)CC2)cc1 (stereo unspecified)	-11%	?	25µM*	1.8µM*	49%
CC(C)C1C(=O)N(Cc2cn(CCC3OCCO3)nn2)CCS(=O)(=O)N1Cc1ccc(-c2ccc(F)cc2Cl)cc1 (stereo unspecified)	·	·	·	·	0%
O=C(O)CCCN1C(=O)C(=O)/C(=C(/O)c2ccccc2)C1/C=C/c1ccccc1 (stereo unspecified)	?	2%	45µM*	22%[0.501 µM]	?
NC(=O)c1c(NC(=O)Cn2cnc([N+](=O)[O-])n2)sc2c1CCCC2	-28%	11%[57 µM]	-18%	?	18%
COC(=O)c1c(C)oc2ccc(N(C(=O)c3ccncc3)S(=O)(=O)c3ccc(OC)cc3)cc12	-14%	10%	-25%	-48%[59 µM]	5%
NC(=O)CC1(CC(=O)O)CCCCC1	-28%	25%	-10%	-7%[2.33 µM]	1%
CCOC(=O)c1c(-c2ccc(C)o2)csc1NC(=S)NC(=O)c1ccccc1Br	-10%	?	?	32µM*	0%
CCN1CCN(C(=O)c2cc3c(=O)n4ccccc4nc3s2)CC1	-1%	-1%	-7%	-15%	-3%
COc1ccc(OC)c(CCNC(=O)c2nn(C)c3c2CSc2ccccc2-3)c1	1%	13%	-6%	-33%[59 µM]	0%
O=C(Nc1ccc(F)c(Cl)c1)c1cc(C2CCCN(C(=O)c3cccs3)C2)on1 (stereo unspecified)	·	·	·	·	3%
Oc1ccc(Nc2ccc3ccccc3c2)cc1	·	?	40µM*	·	14µM*
O=C(CN1CCCCCC1)Nc1ccc(F)c(F)c1	50µM*	?	8.9µM*	32µM*	24%
Cc1ccc(CSc2nc3nc(C)cc(C)n3n2)cc1	5%	40%	-9%	·	4%
SMILES	BAZ2B inh	HP1b chromo inh	JMJD2A Tudor	G9a inh	GLS inh
N#Cc1ccc(C(=O)N2CCCC(c3cc(C(=O)NCc4cccnc4)no3)C2)cc1 (stereo unspecified)	·	·	·	·	-4%
CC(=O)Nc1ccc(S(=O)(=O)Nc2cccc(-n3cnnn3)c2)cc1	-13%	30%	-12%	-7%	0%
CCN1CCN(CCNC(=O)c2ccc(/C=C3/Sc4ccccc4N(Cc4cccc(Cl)c4)C3=O)cc2)CC1	-37%	?	22µM*	40µM*	?
COc1cccc(Nc2nc(NCC3CCCO3)c3ccccc3n2)c1 (stereo unspecified)	-31%	-6%	-35%	45µM*	0%
Cc1ccc(NC(=S)NNC(=O)c2c(Cl)c(C)nn2C)cc1	-1%	-13%	-34%	1.4µM*	15%
Cc1ccc(CCNC(=O)c2cn(C)c3ccc(S(=O)(=O)N4CCC(C)CC4)cc3c2=O)cc1	·	1%	-19%	-8%[59 µM]	-2%
CNCCCOc1ccc(C(C)(C)c2ccccc2)cc1	79µM*	·	·	7.9µM*	·
O=C1c2ccccc2C2N1CCCN2C(=O)c1sc2ccccc2c1Cl (stereo unspecified)	·	·	·	·	3%
Cc1occc1C(=O)N1CCCC(N2CCN(c3cccc(C(F)(F)F)c3)CC2)C1 (stereo unspecified)	?	13%	-22%	?	5%
CCOC(=O)C(C)Sc1nc(-c2ccco2)cc(C(F)(F)F)c1C#N (stereo unspecified)	19%	47%	-10%	40µM*	-1%
Cc1ccc(C(=O)c2cc(O)c(O)c([N+](=O)[O-])c2)cc1	·	·	·	·	17%
Cc1ccsc1C(=CCCN1CCC[C@@H](C(=O)O)C1)c1sccc1C	·	24%	-6%	9%[59 µM]	11%
COc1ccc(CNC(=O)c2ccc3c(c2)N(Cc2c(F)cccc2Cl)C(=O)CS3)cc1	4%	60%	-2%	1%[59 µM]	6%
CCN(C(=O)CN1C(=O)CN(C)C1=O)c1cccc2ccccc12	·	8%	-15%	·	1%
CCC(C)NC(=O)CCc1nc2ccccc2n1-c1ccccc1 (stereo unspecified)	-3%	13%	-14%[57.1 µM]	16%[59 µM]	5%
OCC(O)/C=N/Nc1nc(N2CCCCC2)nc(N2CCCCC2)n1 (stereo unspecified)	-17%	54%	-5%	56µM*	1%
CC(C)(C)c1cc(-c2n[nH]c(=S)n2-c2ccccc2F)n[nH]1	-30%	14%	10µM*	?	?
COc1ccc(OC)c(CN2C(=O)c3ccccc3C2c2nnnn2C2CCCC2)c1 (stereo unspecified)	·	·	·	·	-4%
COc1ccccc1C(=O)N1CCN(Cc2c[nH]c3ccccc23)CC1	50µM*	?	18µM*	-20%	12%
